Sampled rows, rich in hits. Any-hit rate of the full collection: about 19%.
DT40 TDP1 no CPT: qHTS for Inhibitors of human tyrosyl-DNA phosphodiesterase 1 (TDP1): qHTS in cells in absence of CPT | DT40 Tdp1-/- hTDP1 cells, no CPT, ATP luminescence, 48 h | Potency, µM (highest dose often 46.2 µM), for inactives: at the highest dose activity change, negative = growth inhibition, hits mostly inhibitors | hit rate 15% among 420,000 | AID 686978, 2013; further: potency means the concentration at half of the fitted maximal effect; nearly all actives have a fitted effect of over 55% in size
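Stably hTDP1-transfected Tdp1-null chicken DT40 cells were treated with library compounds minus camptothecin and grown for at least 48 hr at 37 °C, after which cellular ATP was quantified by luminescence.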
HT1080NT lethal: kills 2HG-producing HT-1080-NT fibrosarcoma cells. HT-1080-NT fibrosarcoma viability, CellTiter-Glo ATP luminescence, 48 h. Potency, µM (doses to about 46.1 µM), inactives show at the highest dose activity, negative = less viability, actives largely listed as cytotoxic. hit rate 1.6% among 360,000;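 further: NT is the 2HG producing partner of a matched IDH1 knockdown line; potency means the concentration at half of the fitted maximal effect; 0% = DMSO-treated cells and -100% = media-only wells without cells; nearly all actives have a fitted effect of over 55% in size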
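A 48-hour cytotoxicity screen used HT-1080-NT cells plated 2 hours before compound delivery. ATP-based CellTiter-Glo luminescence measured viability, normalized to DMSO and no-cell controls.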
IL1B secr inh: inflammasome signaling inhibition, IL-1 beta readout | THP-1 LPS/ATP IL-1B secretion, AlphaLISA, 16 h; stronger effect = lower value | activity change, % at 57.5 µM | hit rate 4.7% among 360,000 | AID 743279; in the data active means activity change below about -50%; inconclusive means mostly about -30% to -49%
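Secreted IL-1B measured by AlphaLISA bead assay after 16 h compound exposure of THP-1 cells; compounds (final up to 57.5 uM) added 1 h before LPS (250 ng/mL) and ATP (1.25 mM) stimulation; lower signal means less secretion.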
DT40 TDP1 CPT: DT40-hTDP1 cell growth loss with CPT | chicken DT40 Tdp1-/-;hTDP1 cells + 20 nM CPT, ATP luminescence, 48 h | Potency, µM (series often up to 46.2 µM), without a hit: at the top dose activity change, negative = growth inhibition, hits mostly inhibitors | hit rate 12% among 420,000 | AID 686979; further: potency means the concentration at half of the fitted maximal effect; nearly all actives have a fitted effect of over 55% in size
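Chicken DT40 Tdp1-/- cells stably complemented with human TDP1 were seeded at 400 cells/well in medium containing 20 nM camptothecin, exposed to pin-transferred compounds, and grown at 37 °C for at least 48 hr. Viability was read as ATP luminescence.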
HT1080 IDH1KD tx: toxicity to HT-1080 IDH1 knockdown cells (counter line). HT-1080 IDH1 knockdown viability, ATP luminescence, 48 h. Potency, µM (titrated, usually from 46.1 µM), for the others: top-dose activity, negative = toxicity, usual class: cytotoxic. hit rate 2% among 360,000. AID 686971;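 further: potency means the concentration at half of the fitted maximal effect; 0% = DMSO wells and -100% = cell-free medium wells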
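CellTiter-Glo luminescence after 48 h compound exposure at 37 degrees C of IDH1-knockdown HT-1080 cells in 5% FBS RPMI. %Activity scaled between DMSO wells and cell-free media wells, with curves fitted and assigned curve classes.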
* marks the source's active call; other numbers are inactive results; u = inconclusive; x = no result shown; [ ] = another dose, or the depositor's remark. Unless noted, the call rests on the fitted dose curve; in most records, active means well fitted curve in the direction sought with a large enough effect; inconclusive means small, poorly fitted or top-dose-only effect, or another doubt; inactive means no such curve, though single readings can be large; an effect the other way counts as inactive or inconclusive. Unless noted, on the % scale 0 is the no-effect control and ±100 the full control effect.

SMILES	DT40 TDP1 no CPT	HT1080NT lethal	IL1B secr inh	DT40 TDP1 CPT	HT1080 IDH1KD tx
O=c1c(Cl)c(NCc2ccccc2Cl)cnn1C12CC3CC(CC(C3)C1)C2	u	9%	x	u	19%
NC(=O)C1CCN(C(=O)C2CC(=O)N(c3ccc(F)cc3)C2)CC1 (stereo unspecified)	21%	3%	-11	5%	15%
CN(C)S(=O)(=O)N1CCCC(C(=O)c2ccc(-c3ccccc3)c(F)c2)C1 (stereo unspecified)	15µM*	-9%	-5	16µM*	u
N#C[C@@H]1C[C@@H]2C[C@@H]2N1C(=O)[C@@H](N)C12CC3CC(CC(O)(C3)C1)C2	-15%	x	x	-24%	x
Cn1cc(CNC(=O)C2CCC(=O)N(Cc3ccccc3F)C2)cn1 (stereo unspecified)	-1%	0%	4	-1%	10%
Cc1ccccc1-c1nc(NC2CCNCC2)c2ccccc2n1	12µM*	x	x	13µM*	x
CCc1ccc(NC(=O)CC2C(=O)N(c3cccc(C)c3)C(=O)N2Cc2ccco2)cc1 (stereo unspecified)	26µM*	x	x	16µM*	x
Cc1ccc(C)c(N2CCN(C(=O)c3ccc(CS(=O)Cc4cccc(Cl)c4)o3)CC2)c1 (stereo unspecified)	-14%	-23%	-75*	u	-17%
O=C(CSc1nc(=O)n(CCN2CCOCC2)c2c1CCC2)Nc1ccc(OC(F)(F)F)cc1	-25%	u	-75*	13%	-14%
CN1CCN(C2Cc3ccccc3Sc3cc(C(F)(F)F)ccc32)CC1 (stereo unspecified)	16µM*	16µM*	-98*	u	21µM*
Cc1ccc(C(=O)OCC(=O)NC2CCCC2)cc1C	-17%	14%	-14	-2%	1%
COC(=O)c1cn(C(=O)c2cc(C)cc(C)c2)c2ccccc12	u	8%	-4	u	0%
Cc1ccc(OCC(O)Cn2c(=N)n(CCN3CCOCC3)c3ccccc32)cc1 (stereo unspecified)	23µM*	-21%	u	u	-13%
O=C1OC(c2ccco2)=N/C1=C\c1ccc(-c2cccc(C(F)(F)F)c2)o1	23µM*	-1%	0	u	-3%
CN(C(=O)Cn1cc(S(=O)(=O)N2CCN(c3ccccc3F)CC2)c2ccccc2c1=O)c1ccc(Cl)cc1	-30%	x	x	-28%	x
COc1cccc(-c2nnc3n2N=C(C(C)(C)C)CS3)c1	9.2µM*	u	-93*	16µM*	u
COc1ccc(C(=O)C2CCCN(C(=O)c3cccs3)C2)cc1F (stereo unspecified)	u	-4%	15	-12%	-2%
CCn1c(SCc2ccccc2Cl)nc(=O)c2c(C(=O)OC)cc(C3CC3)nc21	16µM*	x	x	12µM*	x
COc1ccc(NC(=O)C(Sc2ccccc2)c2ccccc2)c(OC)c1 (stereo unspecified)	u	-13%	-3	-14%	u
COC(=O)c1cc2oc3ccccc3c2n1CC(=O)Nc1cccc(SC)c1	-25%	x	x	u	x
CCC1(C)Cc2c(sc3nc(SC)[nH]c(=S)c23)CO1 (stereo unspecified)	u	u	32	-4%	-26%
COC(=O)[C@@]1(Cc2ccc(F)cc2)[C@H]2C(CC(=O)C(=O)N3CCCC3)C(=O)C[C@H]2CN1C(=O)c1ccccc1 (stereo partly specified)	u	u	-70*	u	u
Cc1cc(O)c(NC(=S)NC(=O)c2ccc(-c3ccc(Cl)cc3)o2)cc1C	21µM*	u	-20	u	u
Brc1ccc(OCc2nnnn2-c2ccccc2)cc1	u	-17%	-69*	0%	-18%
NC(=O)c1c(NC(=O)c2cccs2)sc2c1CCCCCC2	u	u	-84*	u	-4%[9.24 µM]
SMILES	DT40 TDP1 no CPT	HT1080NT lethal	IL1B secr inh	DT40 TDP1 CPT	HT1080 IDH1KD tx
CCc1cc(OCCCCNCc2ccccc2)ccc1Cl	18µM*	23µM*	-102*	21µM*	u
COC(=O)c1sc2cccc(F)c2c1S(=O)(=O)NCc1ccccc1Cl	-12%	x	x	20%	x
COC(=O)c1ccc(CSc2nc3c([nH]c4ccccc43)c(=O)n2-c2ccc(OC)cc2)o1	18µM*	x	x	18µM*	x
COC(=O)C1=CN(c2ccc(OC)cc2)C(N)=C(C#N)C1c1cccc2ccccc12 (stereo unspecified)	5.2µM*	u	16	5.8µM*	u
COc1ccc2c(-c3ccc(SC)cc3)c(-c3ccc(S(C)(=O)=O)cc3)sc2c1	u	3%	0	u	6%
Cc1ccc(S(=O)(=O)N2CCC(=O)N(CCOCc3cccc(C)c3)CC2)cc1	u	4%	-9	10µM*	-3%
O=C(NC(NC(=S)Nc1ccccc1C(=O)O)C(Cl)(Cl)Cl)c1ccccc1 (stereo unspecified)	-10%	9%	21	-26%	16%
Cc1ccc(OCCNC(=O)[C@H]2O[C@@H](n3cnc4c(N)ncnc43)[C@H](O)[C@@H]2O)cc1C	-28%	-5%	-6	-23%	0%
Cc1ccn2c(NCc3ccco3)c(-c3ccccc3)nc2c1	11µM*	1%	x	u	5%
CCCOc1ccc(F)cc1-c1cc(C(=O)NCc2ccc(C(F)(F)F)cc2)[nH]n1	16µM*	u	-8	u	u
CCCSc1ccc([C@H]2N[C@@](C)(C(=O)OC)[C@H]3C(=O)N(C)C(=O)[C@@H]23)cc1	-30%	10%	13	-29%	6%
CC1(C(=O)O)CCCN1C(=O)c1cccc(C(F)(F)F)c1 (stereo unspecified)	3%	-2%	-10	5%	10%
CCCc1nc2ccc(Cl)cn2c1Cc1ccc(C)cc1	23µM*	-17%	38	23µM*	u
CCc1cccc(C)c1NC(=O)C1=C(C)C(=O)OC12CCC(C)CC2 (stereo unspecified)	-7%	x	x	-96%	x
COC(CNC(=O)c1cnn2c(C)c(Cc3ccccc3)c(C)nc12)OC	16µM*	-2%	u	u	-9%
COc1ccc(Nc2c(C)cccc2C)cc1	-11%	7%	-1	-11%	5%
O=C(c1ccc2c(c1)N(Cc1c(F)cccc1Cl)C(=O)c1ccccc1S2)N1CCCC1	23µM*	x	x	u	x
CCn1c(=O)c(C(=O)NCc2ccc(F)cc2)c(O)c2ccccc21	u	-6%	102	9.2µM*	1%
CCOc1cc(/C=C2\SC(=N)N(c3nccs3)C2=O)ccc1OCCN1CCOCC1	21µM*	-27%	-19	16µM*	u
c1ncc2snnc2n1	-15%	x	x	-15%	x
COc1cc(Br)c(C(C)NC(=O)c2cccc(Br)c2)cc1OC (stereo unspecified)	23µM*	-25%	-2	26µM*	u
COc1ccc(-c2cc(-c3nnc(COC(=O)c4ccc(O)cc4)o3)c3ccccc3n2)cc1OC	10µM*	u	u	u	u
